Measurements: the supplement of paper PMC6555819

Key:
Test in all cases: PBM binding z-score (relative to random genomic background probes); higher = stronger binding; sequences stand for … in GC…GCGATTGACAGCGTAGAATGAAGG
[1] = tested on: FXR:RXRa (NR concentration 270 nM, RXRa partner concentration 90 nM)
Outline: (§1)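 Probes were double-stranded and carried 34-nt variable regions with direct-repeat seeds, single-nucleotide variants, half-site ablations and random human genomic background sequences, printed on custom Agilent 4×180K protein-binding microarrays. Arrays were incubated 1 h with ligand-free nuclear receptor dimers in PBS pH 7.4, 2% milk, 0.02% Triton X-100, 1 mM DTT, 0.2 mg/mL BSA and 0.4 mg/ml salmon testes DNA. Antibodies against each partner (one per run) detected binding, and scanned fluorescence was regression-normalized. Binding z-scores use the random background probes as reference.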

[2] = tested on: LXRa:RXRa (NR concentration 270 nM, RXRa partner concentration 90 nM)
Outline: as §1

[3] = tested on: LXRa homodimer (NR concentration 270 nM)
Outline: as §1

[4] = tested on: LXRb:RXRa (NR concentration 270 nM, RXRa partner concentration 90 nM)
Outline: as §1

[5] = tested on: LXRb homodimer (NR concentration 270 nM)
Outline: as §1

[6] = tested on: PPARa:RXRa (NR concentration 270 nM, RXRa partner concentration 90 nM)
Outline: as §1

[7] = tested on: PPARg:RXRa (NR concentration 180 nM, RXRa partner concentration 90 nM)
Outline: as §1

[8] = tested on: PPARg:RXRa 270nM:90nM, anti-RXR (NR concentration 270 nM, RXRa partner concentration 90 nM)
Outline: as §1

[9] = tested on: PPARg:RXRa 30nM:10nM, anti-RXR (NR concentration 30 nM, RXRa partner concentration 10 nM)
Outline: as §1

[10] = tested on: PPARg:RXRa 90nM:30nM, anti-RXR (NR concentration 90 nM, RXRa partner concentration 30 nM)
Outline: as §1

[11] = tested on: PPARg:RXRa DBDmut IVT, anti-RXR (DBD mutation: RXRa K156A/R161A, NR concentration 270 nM, RXRa partner concentration 90 nM)
Outline: as §1

[12] = tested on: PPARg:RXRa IVT, anti-PPARg (NR concentration 270 nM, RXRa partner concentration 90 nM)
Outline: as §1

[13] = tested on: PPARg DBDmut:RXRa IVT, anti-PPARg (DBD mutation: PPARg1 K132A/R137A, NR concentration 270 nM, RXRa partner concentration 90 nM)
Outline: as §1

[14] = tested on: PPARg DBDmut IVT, anti-PPARg (DBD mutation: PPARg1 K132A/R137A, NR concentration 270 nM)
Outline: as §1

[15] = tested on: PPARg homodimer (NR concentration 180 nM)
Outline: as §1

[16] = tested on: PXR:RXRa (NR concentration 270 nM, RXRa partner concentration 90 nM)
Outline: as §1

[17] = tested on: PXR homodimer (NR concentration 270 nM)
Outline: as §1

[18] = tested on: RARa:RXR (NR concentration 270 nM, RXRa partner concentration 90 nM)
Outline: as §1

[19] = tested on: RARa homodimer (NR concentration 270 nM)
Outline: as §1

[20] = tested on: RARb:RXRa (NR concentration 270 nM, RXRa partner concentration 90 nM)
Outline: as §1

Sequence | PBM binding z-score [1] | PBM binding z-score [2] | PBM binding z-score [3] | PBM binding z-score [4] | PBM binding z-score [5] | PBM binding z-score [6] | PBM binding z-score [7] | PBM binding z-score [8] | PBM binding z-score [9] | PBM binding z-score [10] | PBM binding z-score [11] | PBM binding z-score [12] | PBM binding z-score [13] | PBM binding z-score [14] | PBM binding z-score [15] | PBM binding z-score [16] | PBM binding z-score [17] | PBM binding z-score [18] | PBM binding z-score [19] | PBM binding z-score [20]
TTACCAAGGTGAGCTGAGGACGTTGATCCAACTC | 1.1 | -0.166 | -0.767 | -0.542 | -1.14 | 0.258 | -0.0163 | -0.267 | -0.263 | -0.212 | 0.681 | 1.36 | -0.327 | -0.329 | -0.722 | 2.25 | -0.289 | 1.03 | -0.906 | 1.05
ATCTCTAGGTAACAAGTTCGGTGAAAGAGAGGAC | 0.656 | 0.804 | 0.56 | 0.383 | 0.814 | 0.973 | 1.13 | 1.67 | 0.766 | 1.35 | 3.31 | 2.96 | 1.06 | 0.893 | 1.01 | 0.677 | 0.713 | 0.675 | 0.59 | 0.969
TCTAGTTGGTCAAAGGTCACACACTCGAAATGCG | 6.09 | 5.91 | 4 | 5.53 | 1.76 | 6.56 | 11.6 | 10 | 10.4 | 12.2 | 3.69 | 6.56 | 2.18 | 2.02 | 6.43 | 6.12 | 1.83 | 7.45 | 3.65 | 5.09
CTACCAAGGTGAACAAGGTTGTTGATTACTATTC | 0.708 | 0.561 | -0.172 | 1.36 | -0.417 | 1.53 | 0.7 | 0.746 | -0.199 | 0.615 | 2.39 | 2.42 | -0.144 | 0.038 | 0.436 | 1.04 | 0.435 | 0.73 | 0.287 | 1.57
CCTCGGAGAACAGAAGGTCAGAGCTGTCCGCTTT | 1.13 | 1.7 | 0.757 | 1.3 | -0.0418 | 1.85 | -0.162 | 0.587 | -0.776 | 0.369 | 0.0999 | -0.304 | -1.44 | -1.47 | 1.67 | 1.44 | 0.0963 | 1.92 | 0.634 | 2.42
TTACTAAGGTGAGCTGAGGTCGTTGATCCAACTC | 2.26 | 1.54 | -0.344 | 1.04 | -0.663 | 1.97 | 0.363 | 1.26 | 0.174 | 0.711 | 2.04 | 2.66 | 0.501 | 0.0653 | 0.306 | 5.17 | 0.515 | 2.16 | -0.407 | 2.07
TCTAGCAGGCCAGAGGGTCTCTCAAGAGGTACGG | -1.4 | -0.676 | -0.763 | -0.66 | -1.71 | -0.298 | 0.13 | 0.975 | 1.38 | 1.06 | 0.543 | -0.453 | -1.92 | -1.94 | -0.634 | -0.569 | -1.12 | -0.436 | -0.894 | -0.239
TATACAGGGTTAAAGGCCAGAGTACGAATGTCGA | 2.5 | 2.59 | 0.356 | 1.91 | 0.834 | 3.84 | 5.07 | 5.44 | 3.04 | 4.7 | 0.697 | 2.95 | 1.23 | 1.68 | 1.75 | 1.82 | 0.41 | 2.44 | 0.668 | 2.13
ATCAAAAGGTCGTGAGGTGAGTATACAGAAAGGC | 5.1 | 4.46 | 0.539 | 3.63 | 1.22 | 5.2 | 4.38 | 4.66 | 1.92 | 3.33 | 0.609 | 2.81 | 1.96 | 1.55 | 2.38 | 3.53 | 1.09 | 4.34 | 1.26 | 4.29
ATATGTAGGTTATCGGGTCAGTCAGTTTGCGCAT | 2.15 | 2.12 | 0.91 | 1.91 | 1.49 | 4.28 | 6.83 | 5.81 | 3.11 | 5 | 7.7 | 7.77 | 4.15 | 2.31 | 2.57 | 2.53 | 2.52 | 2.6 | 1.19 | 2.55
CCTTCTAGGTCAATGGTCAGCTAAAGCAGCTCGC | 3.17 | 2.37 | 0.146 | 1.58 | 0.698 | 4.34 | 7.25 | 6.5 | 5.76 | 7.12 | 7.32 | 6.6 | 0.00752 | 0.699 | 2.03 | 0.931 | -0.321 | 1.73 | 0.51 | 3.85
CCTCGGAGGACAACAGGAGGTCAGAGGTGCCAGA | 1.07 | 1.95 | 2.19 | 1.34 | -0.628 | 2.04 | 1.1 | 1.57 | -0.13 | 0.94 | -0.227 | 0.737 | -1.23 | -1.03 | 1.99 | 2.36 | 0.719 | 2.6 | 0.638 | 3
AATACAGGGTCATCGTAAGCCAGAGTACGCACAG | 7.41 | 6.05 | 2.24 | 4.69 | 1.14 | 6.1 | 6.63 | 5.96 | 2.84 | 4.83 | 2.67 | 4.15 | 1.58 | 1.04 | 1.65 | 4.05 | 1 | 4.6 | 0.623 | 4.43
TCGAGTAGGTTAGTCGGGGTATTCAGCCAACATA | 0.000404 | -0.0351 | -0.315 | 0.411 | -0.451 | 0.421 | -0.245 | 0.44 | 1.24 | 0.688 | 2.12 | 1.56 | -0.225 | -0.287 | -0.0532 | -0.197 | -0.205 | 0.128 | -0.0281 | 0.0838
